# Assay results taken from PubChem BioAssay (NCI).
# The panel holds about 79,000 compounds, 15% with a hit somewhere; the sample as a whole holds those more often. A number with no mark means an inactive call. Activity calls are given as the source filed them. Rule as the data show it: active = growth inhibition above about 70%; inactive = the rest.
# Key:
# [1] = NCI Yeast Anticancer Drug Screen. Data for the rad52 strain (AID 147);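 also: 0% = growth of vehicle-treated control cultures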; conditions: S. cerevisiae rad52 mutant growth inhibition, active compounds read high
# Summary of the method: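 Screen used a yeast mutant impaired in DNA repair. After compound exposure, growth was measured. Values reflect inhibition compared with vehicle-treated cells.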
# [2] = NCI Yeast Anticancer Drug Screen. Data for the wt1 strain (AID 149);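 also: 0% = growth of vehicle-treated wt1 cultures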; conditions: S. cerevisiae wt1 strain (SPY 50644) growth inhibition, active compounds read high
# Summary of the method: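 Vehicle-normalised growth inhibition; strain wt1; compound exposure.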
# [3] = NCI Yeast Anticancer Drug Screen. Data for the rad50EPP+ strain (AID 151);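 also: 0% = growth of vehicle-treated control cultures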; conditions: S. cerevisiae rad50 mutant strain, active compounds read high
# Summary of the method: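 Exposing the rad50EPP+ strain to each compound, growth was compared with vehicle-only cultures to give inhibition.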
# [4] = NCI Yeast Anticancer Drug Screen. Data for the mgt1 strain (AID 153); conditions: S. cerevisiae mgt1 mutant growth inhibition, active compounds read high
# Summary of the method: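 Genetically defined yeast (mgt1) treated with compound; inhibition of growth expressed against vehicle-treated controls.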
# [5] = NCI Yeast Anticancer Drug Screen. Data for the rad50 strain (AID 155);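 also: 0% = growth of vehicle-only cultures of the same strain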; conditions: S. cerevisiae rad50 strain growth inhibition, active compounds read high
# Summary of the method: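 A DNA repair-deficient yeast mutant serves as the test organism; compound-induced growth inhibition is calculated against vehicle-treated cells.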
# [6] = NCI Yeast Anticancer Drug Screen. Data for the mec2-1 strain (AID 157); conditions: S. cerevisiae mec2-1 strain, active compounds read high
# Summary of the method: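 Readout is yeast growth inhibition, normalised to vehicle-treated controls, in the mec2-1 strain exposed to compound.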
# [7] = NCI Yeast Anticancer Drug Screen. Data for the rad14 strain (AID 159);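 also: 0% = growth of vehicle-treated control cultures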; conditions: S. cerevisiae rad14 strain growth inhibition, active compounds read high
# Summary of the method: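 Vehicle-treated cultures served as the baseline for growth inhibition of a DNA repair-mutant yeast strain exposed to each compound.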
# [8] = NCI Yeast Anticancer Drug Screen. Data for the sgs1 mgt1 strain (AID 161);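 also: 0% = growth of cultures given vehicle only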; conditions: S. cerevisiae sgs1 mgt1 strain, active compounds read high
# Summary of the method: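 This yeast growth screen uses a strain with defined DNA-repair lesions; compound-treated growth is compared with vehicle-treated growth.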
# [9] = NCI Yeast Anticancer Drug Screen. Data for the CLN2oe strain (AID 163);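 also: 0% = growth of vehicle-only control cultures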; conditions: S. cerevisiae CLN2oe strain, active compounds read high
# Summary of the method: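 Values reflect how much compound exposure reduced yeast growth, referenced to vehicle-exposed cells. Assay organism is a strain with a defined genetic change affecting cell-cycle control.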
# [10] = NCI Yeast Anticancer Drug Screen. Data for the cln2 rad14 strain (AID 165);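 also: 0% = growth equal to vehicle treated cultures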; conditions: S. cerevisiae cln2 rad14 strain, active compounds read high
# Summary of the method: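 Relative to vehicle controls, growth inhibition of compound-treated cln2 rad14 yeast was recorded.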
# [11] = NCI Yeast Anticancer Drug Screen. Data for the bub3 strain (AID 167); conditions: S. cerevisiae bub3 mutant strain, active compounds read high
# Summary of the method: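 Inhibition values come from growth of compound-treated mutant yeast normalised to vehicle-treated controls.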
# [12] = NCI Yeast Anticancer Drug Screen. Data for the mlh1 strain (AID 171);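 also: 0% = growth of vehicle-treated control cultures of the same strain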; conditions: S. cerevisiae mlh1 strain growth inhibition, active compounds read high
# Summary of the method: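 Steps: expose the defined-mutant yeast strain to compound; expose a parallel culture to vehicle; measure growth; express compound effect as inhibition relative to the vehicle culture.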
# [13] = NCI Yeast Anticancer Drug Screen. Data for the sgs1 strain (AID 173);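 also: 0% = growth of vehicle-only control cultures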; conditions: S. cerevisiae sgs1 mutant, active compounds read high
# Summary of the method: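 Treat defined-mutant yeast with compound; measure growth; calculate inhibition relative to vehicle-treated cells.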
# [14] = NCI Yeast Anticancer Drug Screen. Data for the mlh1 rad18 strain (AID 175); conditions: S. cerevisiae mlh1 rad18 strain growth inhibition, active compounds read high
# Summary of the method: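 Test agents were incubated with a yeast strain of defined genotype (DNA damage repair defect). Inhibition of growth was derived by comparison with vehicle-exposed cultures.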
# [15] = NCI Yeast Anticancer Drug Screen. Data for the rad18 strain (AID 177); conditions: S. cerevisiae rad18 mutant growth inhibition, active compounds read high
# Summary of the method: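 A genetically defined yeast mutant impaired in DNA damage repair was treated with test compounds, then its growth was measured against cultures receiving vehicle alone.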
# [16] = at 5.0 µM (retest, dose inferred, filed as 0.5)
# [17] = at 50.0 µM (retest, dose inferred, filed as 5.0)
structure (smiles),measurement,setting,value
Fc1ccc(Nc2ccc3ccccc3c2)cc1,growth inhibition,[1]; at 1.2 µM,-1%
same,growth inhibition,[1]; at 3.7 µM,-2%
same,growth inhibition,[1]; at 11.0 µM,-3%
same,growth inhibition,[1]; at 33.0 µM,17%
same,growth inhibition,[1]; at 100.0 µM,78% (active)
same,growth inhibition,[2]; at 1.2 µM,-1%
same,growth inhibition,[2]; at 3.7 µM,0%
same,growth inhibition,[2]; at 11.0 µM,-2%
same,growth inhibition,[2]; at 33.0 µM,21%
same,growth inhibition,[2]; at 100.0 µM,41%
same,growth inhibition,[3]; at 1.2 µM,-3%
same,growth inhibition,[3]; at 3.7 µM,-3%
same,growth inhibition,[3]; at 11.0 µM,-1%
same,growth inhibition,[3]; at 33.0 µM,4%
same,growth inhibition,[3]; at 100.0 µM,7%
same,growth inhibition,[4]; at 1.2 µM,-2%
same,growth inhibition,[4]; at 3.7 µM,-1%
same,growth inhibition,[4]; at 11.0 µM,-2%
same,growth inhibition,[4]; at 33.0 µM,54%
same,growth inhibition,[4]; at 100.0 µM,94% (active)
same,growth inhibition,[5]; at 1.2 µM,-6%
same,growth inhibition,[5]; at 3.7 µM,-48%
same,growth inhibition,[5]; [16],-1%
same,growth inhibition,[5]; at 11.0 µM,8%
same,growth inhibition,[5]; at 33.0 µM,4%
same,growth inhibition,[5]; [17],64%
same,growth inhibition,[5]; at 50.0 µM,91% (active)
same,growth inhibition,[5]; at 100.0 µM,89% (active)
same,growth inhibition,[6]; at 1.2 µM,-1%
same,growth inhibition,[6]; at 3.7 µM,0%
same,growth inhibition,[6]; [16],-2%
same,growth inhibition,[6]; at 11.0 µM,-3%
same,growth inhibition,[6]; at 33.0 µM,25%
same,growth inhibition,[6]; [17],84% (active)
same,growth inhibition,[6]; at 50.0 µM,90.2% (active)
same,growth inhibition,[6]; at 100.0 µM,93% (active)
same,growth inhibition,[7]; at 1.2 µM,-1%
same,growth inhibition,[7]; at 3.7 µM,2%
same,growth inhibition,[7]; at 11.0 µM,2%
same,growth inhibition,[7]; at 33.0 µM,55%
same,growth inhibition,[7]; at 100.0 µM,97% (active)
same,growth inhibition,[8]; [16],-4%
same,growth inhibition,[8]; [17],86% (active)
same,growth inhibition,[8]; at 50.0 µM,91.2% (active)
same,growth inhibition,[9]; at 1.2 µM,2%
same,growth inhibition,[9]; at 3.7 µM,-2%
same,growth inhibition,[9]; at 11.0 µM,-1%
same,growth inhibition,[9]; at 33.0 µM,-11%
same,growth inhibition,[9]; at 100.0 µM,44%
same,growth inhibition,[10]; [16],-3%
same,growth inhibition,[10]; [17],67%
same,growth inhibition,[10]; at 50.0 µM,92.1% (active)
same,growth inhibition,[11]; at 1.2 µM,0%
same,growth inhibition,[11]; at 3.7 µM,-7%
same,growth inhibition,[11]; [16],0%
same,growth inhibition,[11]; at 11.0 µM,-6%
same,growth inhibition,[11]; at 33.0 µM,-9%
same,growth inhibition,[11]; [17],12%
same,growth inhibition,[11]; at 50.0 µM,92.8% (active)
same,growth inhibition,[11]; at 100.0 µM,88% (active)
same,growth inhibition,[12]; at 1.2 µM,0%
same,growth inhibition,[12]; at 3.7 µM,0%
same,growth inhibition,[12]; at 11.0 µM,-2%
same,growth inhibition,[12]; at 33.0 µM,44%
same,growth inhibition,[12]; at 100.0 µM,90% (active)
same,growth inhibition,[13]; at 1.2 µM,-2%
same,growth inhibition,[13]; at 3.7 µM,0%
same,growth inhibition,[13]; at 11.0 µM,2%
same,growth inhibition,[13]; at 33.0 µM,63%
same,growth inhibition,[13]; at 100.0 µM,95% (active)
same,growth inhibition,[14]; [16],-3%
same,growth inhibition,[14]; [17],69%
same,growth inhibition,[14]; at 50.0 µM,93.5% (active)
same,growth inhibition,[15]; at 1.2 µM,0%
same,growth inhibition,[15]; at 3.7 µM,1%
same,growth inhibition,[15]; at 11.0 µM,0%
same,growth inhibition,[15]; at 33.0 µM,-1%
same,growth inhibition,[15]; at 100.0 µM,91% (active)
O=S(=O)(c1ccccc1)N1CN2CN(C1)CN(S(=O)(=O)c1ccccc1)C2,growth inhibition,[1]; at 1.2 µM,-10%
same,growth inhibition,[1]; at 3.7 µM,-2%
same,growth inhibition,[1]; at 11.0 µM,-15%
same,growth inhibition,[1]; at 33.0 µM,-8%
same,growth inhibition,[1]; at 100.0 µM,-5%
same,growth inhibition,[2]; at 1.2 µM,-3%
same,growth inhibition,[2]; at 3.7 µM,14%
same,growth inhibition,[2]; at 11.0 µM,17%
same,growth inhibition,[2]; at 33.0 µM,11%
same,growth inhibition,[2]; at 100.0 µM,16%
same,growth inhibition,[3]; at 1.2 µM,-18%
same,growth inhibition,[3]; at 3.7 µM,-15%
same,growth inhibition,[3]; at 11.0 µM,-15%
same,growth inhibition,[3]; at 33.0 µM,-12%
same,growth inhibition,[3]; at 100.0 µM,-10%
same,growth inhibition,[4]; at 1.2 µM,0%
same,growth inhibition,[4]; at 3.7 µM,7%
same,growth inhibition,[4]; at 11.0 µM,5%
same,growth inhibition,[4]; at 33.0 µM,7%
same,growth inhibition,[4]; at 100.0 µM,6%
same,growth inhibition,[5]; at 1.2 µM,-4%
same,growth inhibition,[5]; at 3.7 µM,-7%
same,growth inhibition,[5]; [16],24%
same,growth inhibition,[5]; at 11.0 µM,-10%
same,growth inhibition,[5]; at 33.0 µM,-12%
same,growth inhibition,[5]; [17],38%
same,growth inhibition,[5]; at 50.0 µM,-11.5%
same,growth inhibition,[5]; at 100.0 µM,-11%
same,growth inhibition,[6]; at 1.2 µM,-2%
same,growth inhibition,[6]; at 3.7 µM,-6%
